# D3 ag: qHTS of D3 Dopamine Receptor Agonist: qHTS. D(3) dopamine receptor (Homo sapiens), P35462. D3R DiscoveRx beta-arrestin cells, luminescence, 90 min. max activation, %. actives 0.58% (n = 410,000). AID 652048, 2013; in the data active = max activation above about 30%; also: 0% is about no effect
# Target sequence (P35462 whole entry, looked up): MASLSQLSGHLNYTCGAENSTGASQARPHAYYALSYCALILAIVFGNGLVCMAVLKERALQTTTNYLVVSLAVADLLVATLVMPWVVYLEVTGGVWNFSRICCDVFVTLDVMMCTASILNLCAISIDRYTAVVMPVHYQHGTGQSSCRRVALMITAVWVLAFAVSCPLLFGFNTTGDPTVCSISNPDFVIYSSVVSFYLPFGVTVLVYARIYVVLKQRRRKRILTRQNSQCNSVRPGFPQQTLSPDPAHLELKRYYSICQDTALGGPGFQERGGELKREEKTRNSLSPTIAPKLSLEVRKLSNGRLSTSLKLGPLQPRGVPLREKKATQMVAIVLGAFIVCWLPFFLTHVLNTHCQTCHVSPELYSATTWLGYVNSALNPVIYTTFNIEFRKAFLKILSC
#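 Agonist-mode cell screen: cells plated at 1500/well and incubated overnight at 37 °C, then exposed to library compounds for 90 min at 37 °C. Detection reagent was added for 30–60 min at room temperature, and luminescence was read.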
# D3 antag: qHTS of D3 Dopamine Receptor Antagonist: qHTS. D3R cells, DiscoveRx beta-arrestin luminescence, antagonist mode; hits give low values. max response, negative = inhibition, %. actives 2.5% (n = 360,000). AID 652054, 2013; in the data active = max response below about -50%; inconclusive = no clear call, values can overlap the other calls; also: % is scaled to controls: 0 for no effect and ±100 for the full control effect
#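 Cells expressing the human receptor were seeded at 1500 cells/well, incubated overnight at 37 degrees C in 5% CO2, then exposed to library compounds with dopamine controls for 90 minutes at 37 degrees C before luminescent detection.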
# B2AR arrestin: qHTS assay of beta-arrestin-biased ligands of beta2-adrenergic receptor; Beta-2 adrenergic receptor (Homo sapiens), P07550; beta-arrestin recruitment to beta2AR, cell-based reporter; Potency, µM (top dose mostly 46.1 µM), for inactives: at the highest dose activation, usual class: activators; actives 0.02% (n = 330,000); active = well fitted activation curve with a large enough effect; inconclusive = small, poorly fitted or top-dose-only effect;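 also: potency is read from the fitted curve at half-maximal effect; 0% = DMSO controls and full agonism = EC100 isoproterenol or metaproterenol; nearly all actives have a fitted effect of over 65% in size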
# Giardia killer: Small Molecules that selectively kill Giardia lamblia: qHTS; actives 0.15% (n = 340,000); Giardia lamblia trophozoite viability; activity change, % at 7.66 µM, hits read low; in the data active = activity change below about -80%; inconclusive = between about -30% and that limit;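 also: parasites exposed to compound for two days anaerobically before the ATP read; % is scaled to controls: 0 for no effect and ±100 for the full control effect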
#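 Compounds were tested on trophozoites seeded at 100 cells/well and held 48 hrs at 37 deg C anaerobically. An ATP-based luminescent kit measured the remaining live cells.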
# * hit, by the source's call; u = inconclusive; x = not tested or not shown; ! = repeats disagree. Most compounds without a hit are left out; they make up all but 2.8% or so of the library.
SMILES,D3 ag,D3 antag,B2AR arrestin,Giardia killer
CC1(Oc2ccccc2)CCN(Cc2ccc(-c3ccccn3)cc2)C1 (stereo unspecified),-13,-79*,x,x
Cc1ccc(C(=O)NNC(=O)CSc2nnc(-c3ccncc3)n2C)cc1,-8,-75*,0%,8
Cc1ccsc1/C=C1/C(=O)NN(c2ccccc2)C1=O,-8,u,0%,-5
CCc1c(C)sc2nc(C(C)C)nc(SCC(=O)N3CCc4ccccc4C3)c12,50*,58,0%,-3
Oc1c(Br)cc(Br)cc1/C=N/c1nccs1,-23,-55*,0%,4
CC(C)n1cc(CN2CCC(n3nccc3NC(=O)Cc3ccccc3)CC2)cn1,-18,-15,-1%,-3
CCCCNC(=O)/C(=C\c1ccc([N+](=O)[O-])o1)NC(=O)c1ccccc1,4,-4,0%,-101*
Cc1nn2cc(-c3ccccc3)nc2s1,1,4,0%,7
CSc1ccc2c(c1)C(N1CCN(C)CC1)Cc1ccccc1S2 (stereo unspecified),-81,-84*,0%,-7
COc1ccc(N2CCN(Cc3cc(=O)oc4cc5c(cc34)CCCC5)CC2)cc1,-3,13,0%,-6
COc1ccc(S(=O)(=O)N2CCOCC2)cc1NC(=O)COc1cccnc1[N+](=O)[O-],-7,-63*,-1%,u
CCC(=O)Nc1sc2c(c1C(=O)Nc1ccc(Br)cc1)CCCCC2,3,x,x,x
O=C(CCN1CCN(c2ccccc2)CC1)NNC(=O)c1cccc2ccccc12,53*,-15,0%,-9
CC(=O)c1ccc(OC2(C)CCN(Cc3ccc4c(c3)OCCO4)C2)cc1 (stereo unspecified),-10,-69*,x,x
Cc1ccc(-c2nn(-c3ccccc3)c3[nH]c(=O)c(CNCCN(C)C)cc23)cc1,x,x,0%,x
Clc1ccccc1OCCN1CCC(Cc2ccccc2)CC1,-7,-90*,0%,12
Cc1ccc(S(=O)(=O)N2CCCN(c3nc(-c4cccs4)nc4ccccc34)CC2)cc1,x,x,x,1
COc1ccccc1CCNC(=O)C1CCN(c2nnc(C)c3c(C)n(-c4ccc(C)cc4)nc23)CC1,17,-70*,0%,u
CN(C)c1ccc(C(=O)c2ccccc2C(=O)O)c(O)c1,2,4,0%,-1
C/C(=C\c1ccccc1)CN1CCN(c2ccccc2)CC1,-27,-109*,0%,-10
O=[N+]([O-])c1ccc(S(=O)Cc2ccccc2)c([N+](=O)[O-])c1 (stereo unspecified),-39,-102*,x,2
CCN(CC)CCn1c(=N)n(CC(=O)c2ccc(Br)s2)c2ccccc21,-24,-73*,-1%,19
O=C(CNC(=O)c1ccccc1Br)N/N=C/c1ccccc1O,4,13,0%,8
CC(C)CCN1CCC(CN2C(=O)C(=O)NC[C@@H]2CC(C)C)CC1,-5,u,x,x
O=C(Oc1ccc(C(=S)N2CCOCC2)cc1)c1ccc([N+](=O)[O-])cc1[N+](=O)[O-],-8,-29,0%,-11
SMILES,D3 ag,D3 antag,B2AR arrestin,Giardia killer
Cc1ccc2nc(SCC(=O)c3cc(C)n(C)c3C)[nH]c2c1,-5,8,1%,-8
O=[N+]([O-])c1ccccc1/C=C/CN1CCN(Cc2ccc3c(c2)OCO3)CC1,-9,-79*,-1%,58
CCN1CCSc2ccc(C(=O)NCc3ccc(F)cc3)cc21,-20,x,x,x
CCCn1c(SCC(=O)Nc2nnc(CC)s2)nc2c1c(=O)n(C)c(=O)n2C,x,x,0%,x
CCN(CC)CCn1c(NCc2nc3ccccc3n2Cc2ccccc2)nc2ccccc21,-34,-55*,-1%,4
COc1cc(NC(=O)CSc2nnc3c4ccccc4n(C)c3n2)cc(OC)c1OC,x,x,x,16
O=C(NCCn1cc(SCc2ccccc2Cl)c2ccccc21)c1cccs1,2,x,x,x
CCOc1ccc(NC(=O)c2cc3sc(Cl)cc3n2CC)cc1,2,x,x,x
Cc1ccc(S(=O)(=O)CC(O)COc2ccc(F)cc2Cl)cc1 (stereo unspecified),-9,-64*,0%,7
CC(C)c1nnc(NC(=O)c2nc(S(=O)(=O)Cc3ccccc3F)ncc2Cl)s1,-6,-51*,0%,u
CC(=O)Nc1cccc(C(=O)/C=C/c2cccs2)c1,-5,-62*,0%,-8
CN1CCN(C(=O)c2cc3nc(-c4ccc(F)cc4)cc(C(F)(F)F)n3n2)CC1,1,-52*,0%,10
COc1ccc(C(CCN2CCOCC2)c2c(O)cc(OC)cc2OC)cc1 (stereo unspecified),-7,-12,-1%,10
Cc1ccc(S(=O)(=O)c2nc(-c3ccccc3Cl)oc2N2CCN(C)CC2)cc1,-17,-55*,-1%,-19
COc1cc(C2C(C(=O)c3ccc(C)o3)=C(O)C(=O)N2Cc2ccccc2)ccc1O (stereo unspecified),-5,-22,0%,-22
Cc1ccc(S(=O)(=O)NCCc2nnc3ccc(SCC(=O)Nc4c(C)cc(C)cc4C)nn23)cc1,7,x,x,x
CCCc1cc(N2CCCC(C(=O)Nc3cc(Cl)ccc3OC)C2)n2ncnc2n1 (stereo unspecified),-1,20,x,10
Cc1c(O)ccc2c3c(c(=O)oc12)CCCC3,1,12,-1%,24
COc1ccc(C(=O)Nc2ccccc2C(=O)Nc2cc(C)ccn2)cc1,3,-63*,1%,-24
COc1ccc(-c2cc(=O)c3c(O)cc(O)cc3o2)cc1,-1,18,0%,-10
Cc1ccccc1OC(C)C(=O)NCCNC(=O)C(C)Oc1ccccc1C (stereo unspecified),x,x,x,4
CCOC(=O)c1cn(CC(=O)Nc2ccccc2C(=O)OCC)nn1,-6,-72*,-1%,-15
O=C(Nc1ccc(Cl)c(C(F)(F)F)c1)c1ccncc1,-10,-24,0%,4
O=C1CCCN1c1ccc(S(=O)(=O)NCCc2ccc(Cl)cc2)cc1,-13,14,0%,-8
CC(=O)Nc1ccc(N2CCCC(C)C2)c([N+](=O)[O-])c1 (stereo unspecified),-12,-55*,0%,10
Cc1cc(C)c(NC(=O)Cn2c(=O)n(-c3ccc(F)cc3)c(=O)c3c(C)c(C(=O)N(C)C)sc32)c(C)c1,3,x,x,x
CN1CCN(c2ccccc2NC(=O)c2ccc([N+](=O)[O-])o2)CC1,-16,0,0%,-92*
Cc1sc2nc(C3CC3)nc(SCC(=O)N3CCCc4ccccc43)c2c1C,x,x,-1%,x
CC(=O)c1cc(C#N)c(Oc2ccc(Cl)cc2Cl)nc1C,3,-56*,x,0

# High-throughput results from PubChem.
